Source: PubChem BioAssay
An excerpt weighted towards active compounds, which were near 2.3% of everything screened.
Pf Dd2 growth = inhibitors of Plasmodium falciparum Dd2 growth | activity change, % at 10 µM | actives 2.3% (n = 94,000) | P. falciparum Dd2 growth, SYBR Green, 72 h; stronger effect = lower value; in the data active = activity change below about -80%; inconclusive = no clear call, values can overlap the other calls
C diff HTS = C. difficile growth inhibition. Clostridium difficile clinical isolate growth, OD600, 24 h; stronger effect = lower value. growth activity, negative = inhibition, % at 16 µg/mL (by protocol). actives 0.25% (n = 86,000). AID 1259249;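 active = mean growth activity at or below -80% and every replicate also at or below -80%; inconclusive = mean at or below -80% but some replicate above -80%; inactive = mean growth activity above -80%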;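 note: 0% = DMSO wells and -100% = levofloxacin 16 µg/mL wells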
Active calls of the source: *; ? = inconclusive; . = no result shown.

SMILES | Pf Dd2 growth | C diff HTS
Cc1ccc(S(=O)(=O)N(C)C[C@H]2Oc3ccc(NC(=O)CCCN(C)C)cc3CC(=O)N([C@@H](C)CO)C[C@H]2C)cc1 | 36.4 | 7.4
C[C@H]1CCCCO[C@@H](CN(C)Cc2ccc(C(F)(F)F)cc2)[C@@H](C)CN([C@@H](C)CO)C(=O)c2cc(NC(=O)Nc3ccc(C(F)(F)F)cc3)ccc2O1 | -83.4* | 18.9
Cc1ccc(S(=O)(=O)N(C)C[C@H]2OCCCC[C@H](C)Oc3ccc(NC(=O)c4ccccc4)cc3C(=O)N([C@H](C)CO)C[C@H]2C)cc1 | -81.1* | .
COc1ccccc1CNC(=O)C[C@H]1C[C@H]2c3cc(NC(=O)Cc4ccncc4)ccc3O[C@H]2[C@H](CO)O1 | -86.7* | 0.1
COc1cccc(C#Cc2ccc([C@@H]3[C@@H](C#N)N(C(=O)C4CCCC4)[C@@H]3CO)cc2)c1 | -47.2 | -0.5
C[C@@H]1CCCCO[C@H](CN(C)CC2CCCCC2)[C@H](C)CN([C@@H](C)CO)C(=O)c2cc(NC(=O)NC3CCCCC3)ccc2O1 | -53.2 | .
C[C@@H]1CN([C@@H](C)CO)C(=O)c2cc(NC(=O)Nc3cccc4ccccc34)ccc2O[C@@H](C)CCCCO[C@H]1CN(C)CC1CC1 | -65.5 | 9.3
COc1ccc(C#Cc2cnc3c(c2)C(=O)N([C@H](C)CO)C[C@@H](C)[C@@H](CN(C)C(=O)c2ccccc2F)O3)cc1 | -72.5 | -5.7
COc1ccc(C#Cc2cnc3c(c2)C(=O)N([C@@H](C)CO)C[C@H](C)[C@H](CN(C)C(=O)c2ccccc2F)O3)cc1 | -81.7* | 3.1
COc1ccc(NC(=O)Nc2ccc3c(c2)C(=O)N([C@H](C)CO)C[C@@H](C)[C@H](CN(C)S(=O)(=O)c2ccc(OC)cc2)OCCCC[C@H](C)O3)cc1 | 8.6 | -0.4
Cc1ccc(S(=O)(=O)N(C)C[C@@H]2OCCCC[C@H](C)Oc3ccc(NC(=O)Nc4cccc5ccccc45)cc3C(=O)N([C@H](C)CO)C[C@H]2C)cc1 | -81.8* | -1.4
O=C(Nc1ccc(F)cc1)N1CCCCN2[C@H](C1)[C@@H](c1ccc(-c3cccc(F)c3)cc1)[C@@H]2CO | 10.6 | 49.9
O=C(c1cccc(F)c1)N1CC[C@H]2[C@H](CO)Nc3ccc(-c4cccc(F)c4)cc3[C@H]21 | 4.9 | 66.9
C[C@@H]1CN([C@@H](C)CO)C(=O)c2cc(C#CC3CCCCC3)cnc2O[C@@H]1CN(C)S(=O)(=O)c1ccccc1 | -27.7 | -9.8
COc1ccc(C#Cc2ccc3c(c2)O[C@H](CN(C)S(=O)(=O)c2ccccc2F)[C@H](C)CN([C@@H](C)CO)S3(=O)=O)cc1 | -68.9 | -0.8
C[C@H]1CN([C@@H](C)CO)C(=O)c2cccc(NC(=O)CCCCCC(=O)Nc3ccccc3N)c2O[C@H]1CN(C)C(=O)Nc1ccc(C(F)(F)F)cc1 | -91.8* | 12.4
CCC(=O)N1[C@@H](CO)[C@@H](c2ccccc2)[C@@H]1CN(CC)C(=O)NC1CCCC1 | -72.9 | 2.9
COc1cccc(C#Cc2ccc([C@H]3[C@H](C#N)N(C(=O)C4CCCC4)[C@H]3CO)cc2)c1 | -56.5 | -6.7
O=C(NCc1ccc(F)cc1)[C@@H]1[C@@H](CO)[C@@H]2Cn3c(cccc3=O)[C@H]1N2Cc1cccnc1 | 5.9 | -2.2
Cc1cccc(S(=O)(=O)N2CC[C@@H]3[C@@H](CO)N(C)c4ccc(-c5ccccc5F)cc4[C@@H]32)c1 | 6.8 | 3.2
COc1ccc2c3c(n(C)c2c1)[C@@H](CO)N(C(C)=O)CC31CCN(C(=O)Nc2ccc(F)cc2)CC1 | -83.3* | -1.0
COc1ccc(CN(C)C[C@H]2OCCCC[C@@H](C)Oc3ccc(NS(=O)(=O)c4ccc(F)cc4)cc3C(=O)N([C@H](C)CO)C[C@H]2C)cc1 | -64.2 | 3.6
C[C@H](CO)N1C[C@H](C)[C@H](CN(C)Cc2ccc(Oc3ccccc3)cc2)Oc2ccc(NC(=O)NC3CCCCC3)cc2CC1=O | -19.9 | 19.3
O=C(Cc1cccnc1)N1CC[C@H]2[C@H](CO)Nc3ccc(C#Cc4cccc(F)c4)cc3[C@H]21 | -83.8* | -2.0
Cc1ccc(S(=O)(=O)Nc2ccc3c(c2)C(=O)N([C@@H](C)CO)C[C@H](C)[C@@H](CN(C)C(=O)Nc2ccc4c(c2)OCO4)OCCCC[C@@H](C)O3)cc1 | -84.7* | -0.3
SMILES | Pf Dd2 growth | C diff HTS
CCNC(=O)C[C@H]1CC[C@@H]2[C@H](COC[C@H](O)CN2C(=O)Nc2cccc(OC)c2)O1 | 33.4 | 4.0
COc1ccc(NC(=O)N(C)C[C@@H]2OCCCC[C@@H](C)Oc3ccc(NC(=O)CCCCCC(=O)Nc4ccccc4N)cc3C(=O)N([C@H](C)CO)C[C@@H]2C)cc1 | 9.3 | -3.0
C[C@@H]1CN([C@H](C)CO)C(=O)c2c(c3ccccc3n2C)-c2ccccc2CO[C@H]1CN(C)S(=O)(=O)c1ccc(Cl)cc1 | -84.1* | .
N#Cc1cccc(-c2ccc3c(c2)[C@@H]2[C@@H](CCN2C(=O)C2CCCCC2)[C@@H](CO)N3)c1 | 2.8 | -21.5
O=C(C[C@@H]1CC[C@H]2[C@@H](COC[C@@H](O)CN2C(=O)Nc2ccc(Cl)c(Cl)c2)O1)NCc1ccc(Cl)cc1 | -5.4 | -90.5*
CC(C)NC(=O)N1[C@H](C#N)[C@H](c2ccc(C#CC3CCCC3)cc2)[C@@H]1CO | -87.5* | 0.5
C[C@@H]1CN([C@H](C)CO)C(=O)c2cc(-c3ccncc3)cnc2O[C@H]1CN(C)Cc1cccnc1 | 47.4 | 0.4
